In PubChem BioAssay (NCATS):
Values without a mark were called inactive. Results filed as inconclusive are left out. Active and inactive are the calls of the source. Unless noted, calls come from the whole dose curve; as a rule, active = well fitted curve in either direction with a large enough effect (not every such curve was filed as active); inconclusive = small, poorly fitted or top-dose-only effect, or another doubt; inactive = flat fitted curve, though single readings scatter.

Target: Lysosomal acid glucosylceramidase (Homo sapiens) (UniProt P04062)
Sequence (P04062 whole entry, looked up): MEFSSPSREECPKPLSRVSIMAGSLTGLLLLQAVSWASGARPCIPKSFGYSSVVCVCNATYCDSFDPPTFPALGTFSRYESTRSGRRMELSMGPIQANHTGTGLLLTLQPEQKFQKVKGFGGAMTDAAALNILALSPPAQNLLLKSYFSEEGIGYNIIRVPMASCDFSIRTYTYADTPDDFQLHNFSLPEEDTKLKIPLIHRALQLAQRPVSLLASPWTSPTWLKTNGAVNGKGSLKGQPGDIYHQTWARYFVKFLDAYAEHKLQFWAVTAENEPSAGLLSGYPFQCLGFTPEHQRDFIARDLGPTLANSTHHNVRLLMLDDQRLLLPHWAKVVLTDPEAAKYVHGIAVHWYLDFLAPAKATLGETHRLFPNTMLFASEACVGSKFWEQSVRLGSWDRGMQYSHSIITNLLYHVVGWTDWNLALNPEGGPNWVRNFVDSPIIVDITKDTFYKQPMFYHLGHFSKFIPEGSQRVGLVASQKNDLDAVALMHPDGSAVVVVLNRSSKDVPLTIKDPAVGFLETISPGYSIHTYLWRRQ
Assay: Glucocerebrosidase-p2 (AID 348; in the data active = potency below about 10 µM; note: potency is the fitted concentration of half-maximal effect)
Conditions: purified GBA, blue fluorogenic substrate, 40 min
How it was run: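 Compounds titrated from 0.6 nM upwards against 0.2 nM enzyme in pH 5.9 citric acid/KH2PO4, taurocholate, tween-20; blue fluorogenic substrate 80 uM, 40 min room temperature, stopped and read Ex 365/Em 440 for AC50.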

SMILES | Potency [µM]
Cc1ccc(Nc2nnc(-c3ccc4c(c3)OCO4)o2)c(C)c1 | > 11.4
CN[C@@H](c1ccncc1)[C@@H](NC)c1ccncc1 | > 11.4
Cc1cnc(CNc2nc(-c3cccnc3)nc3ccccc23)cn1 | > 11.4
C(=N/Nc1nnc2c(n1)[nH]c1ccccc12)/c1cccnc1 | > 11.4
CC(C)[C@@H]1OC(=O)C=CC=CC=CC=CC=CC[C@@H](O)[C@H](C)[C@@H](O)C[C@H](O)C[C@H](O)C[C@H](O)C[C@H](O)C[C@H](O)C[C@H](O)C=C[C@@H]1C | > 11.4
COc1ccc2c(c1)Cc1cc(N=[N+]([O-])c3ccc4c(c3)Cc3cc(OC)ccc3-4)ccc1-2 | > 11.4
Nc1nc(SC/C=C\c2ccccc2)c2[nH]cnc2n1 | > 11.4
O=C(CC(=O)c1ccncc1)c1ccccc1 | > 11.4
O=c1oc2cc(N=Cc3ccc4c(c3)OCO4)ccc2c2ccccc12 | > 11.4
CSC1(SC2=NCCN2)SC2(NCCN2)S1 | > 11.4
O[C@@H](C1=C/C(=C\c2ccncc2)c2ccccc21)c1ccncc1 | > 11.4
Nc1nc(SCCc2ccccc2)c2[nH]cnc2n1 | > 11.4
Nc1nc(SCc2ccccc2[N+](=O)[O-])c2[nH]cnc2n1 | > 11.4
O=S(=O)(c1cnccc1N1CCN(CCO)CC1)N1CCCC1 | > 11.4
COc1ccc(Oc2ncc3nc(C)c(=O)n(-c4ccc(OC)cc4)c3n2)cc1 | > 11.4
Cn1ncc2c(NCCc3ccccc3)nc(Cl)nc21 | > 11.4
C/C(=N/Nc1ccc2ccccc2n1)c1ccccc1O | > 11.4
Nc1[nH]c(=S)[nH]c(=O)c1N=Nc1c(Br)cc(S(N)(=O)=O)cc1Br | > 11.4
COc1ccc(C[C@@H]2C(=O)N[C@H](C)C(=O)N(C)[C@@H]3Cc4ccc(cc4)Oc4cc(ccc4O)C[C@H](C(=O)N[C@@H](C)C(=O)N[C@H](C)C(=O)N2C)N(C)C3=O)cc1 | > 11.4
O=C(O)c1ccc(SSc2ccc(C(=O)O)cn2)nc1 | > 11.4

SMILES | Potency [µM]
Cc1ccc(S(=O)(=O)Nc2cc(=O)[nH]c3c2CCC3)cc1 | > 11.4
BrC(c1cccc2ccccc12)c1cccc2ccccc12 | > 11.4
c1ccc(C[C@@H](Nc2cccnc2)c2ccccc2)cc1 | > 11.4
N=C(N)S[C@H]1c2ccccc2-c2cc([N+](=O)[O-])ccc21 | > 11.4
CC(C)(C)C(=O)[C@H]([C@@H](c1ccccc1)N1CCOCC1)N1CCOCC1 | > 11.4
O=C(O)CCc1nc(-c2ccccc2-n2cccc2)no1 | > 11.4
O=C(O)/C(=C\c1ccccc1)Cc1ccccc1 | > 11.4
O=S(=O)(O)c1cc(O)c2c(N=Cc3ccccc3O)cc(S(=O)(=O)O)cc2c1 | > 11.4
Cn1c(=S)c2[nH]c(SCc3cccnc3)nc2n(C)c1=O | > 11.4
CC(C)N1CCN(c2ccncc2S(=O)(=O)N2CCCCC2)CC1 | > 11.4
Cc1cc2c(cc1C)NC1=C(N2)O[C@H](c2c[nH]c3ccc(COc4ccccc4)cc23)C1=O | > 11.4
COc1cc(Cl)c(CC(=O)c2c[nH]c3ccccc23)cc1OC | > 11.4
Cc1ccc2c(c1)N[C@H](c1ccc(C(=O)O)cc1)c1cccn1-2 | > 11.4
COc1ccc2c(Cl)cc(NC(=S)Nc3ccccc3)nc2c1 | 10.6
c1ccc2c(c1)-c1nc3ccccc3cc1[C@H]2N1CCOCC1 | > 11.4
Nc1cccc(OCc2nc(N)nc(N)c2-c2ccc(Cl)cc2)c1 | > 11.4
CC1=C/C(=C(/c2ccc(O)c(C)c2)c2ccccc2C(=O)O)C=CC1=O | > 11.4
N#C/C(=C\Nc1ccccn1)C(=O)c1ccco1 | > 11.4
Cn1c(=O)c2[nH]c(CCCCc3nc4c([nH]3)c(=O)n(C)c(=S)n4C)nc2n(C)c1=S | > 11.4

System: not listed separately
Assay: AP1 Signaling Pathway (AID 357); note: % is set by controls: 0 for no effect and ±100 for the full control effect
Conditions: ME-180 (cervical carcinoma) AP-1-bla reporter, EGF-induced, beta-lactamase ratio, 5 h; at 7.69 µM (top of the series) unless noted
How it was run: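 Modulation of EGF-driven AP-1 transcription was assessed with a beta-lactamase reporter in ME-180 cells. Compound and EC50 EGF were co-incubated 5 hours at 37 °C before 2.5-hour CCF4 loading at room temperature and dual-emission reading.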

SMILES | activity change, negative = inhibition
Cc1ccc(Nc2nnc(-c3ccc4c(c3)OCO4)o2)c(C)c1 | -5.47%
CN[C@@H](c1ccncc1)[C@@H](NC)c1ccncc1 | 11.4%
Cc1cnc(CNc2nc(-c3cccnc3)nc3ccccc23)cn1 | -11.8%
C(=N/Nc1nnc2c(n1)[nH]c1ccccc12)/c1cccnc1 | -0.49%
CC(C)[C@@H]1OC(=O)C=CC=CC=CC=CC=CC[C@@H](O)[C@H](C)[C@@H](O)C[C@H](O)C[C@H](O)C[C@H](O)C[C@H](O)C[C@H](O)C[C@H](O)C=C[C@@H]1C | 1.06%
COc1ccc2c(c1)Cc1cc(N=[N+]([O-])c3ccc4c(c3)Cc3cc(OC)ccc3-4)ccc1-2 | -9.92%
Nc1nc(SC/C=C\c2ccccc2)c2[nH]cnc2n1 | 6.66%
O=C(CC(=O)c1ccncc1)c1ccccc1 | 4.49%
O=c1oc2cc(N=Cc3ccc4c(c3)OCO4)ccc2c2ccccc12 | 7.4%
CSC1(SC2=NCCN2)SC2(NCCN2)S1 | -0.329%
O[C@@H](C1=C/C(=C\c2ccncc2)c2ccccc21)c1ccncc1 | 6.34%
Nc1nc(SCCc2ccccc2)c2[nH]cnc2n1 | -4.07%
Nc1nc(SCc2ccccc2[N+](=O)[O-])c2[nH]cnc2n1 | -3.57%
O=S(=O)(c1cnccc1N1CCN(CCO)CC1)N1CCCC1 | 7.47%
COc1ccc(Oc2ncc3nc(C)c(=O)n(-c4ccc(OC)cc4)c3n2)cc1 | -21.8%
Cn1ncc2c(NCCc3ccccc3)nc(Cl)nc21 | -2.77%
C/C(=N/Nc1ccc2ccccc2n1)c1ccccc1O | 5.21%
Nc1[nH]c(=S)[nH]c(=O)c1N=Nc1c(Br)cc(S(N)(=O)=O)cc1Br | 1.56%
COc1ccc(C[C@@H]2C(=O)N[C@H](C)C(=O)N(C)[C@@H]3Cc4ccc(cc4)Oc4cc(ccc4O)C[C@H](C(=O)N[C@@H](C)C(=O)N[C@H](C)C(=O)N2C)N(C)C3=O)cc1 | -121% (active)
O=C(O)c1ccc(SSc2ccc(C(=O)O)cn2)nc1 | -2.82%

SMILES | activity change, negative = inhibition
Cc1ccc(S(=O)(=O)Nc2cc(=O)[nH]c3c2CCC3)cc1 | 6.25%
BrC(c1cccc2ccccc12)c1cccc2ccccc12 | 0.329%
c1ccc(C[C@@H](Nc2cccnc2)c2ccccc2)cc1 | 5.71%
N=C(N)S[C@H]1c2ccccc2-c2cc([N+](=O)[O-])ccc21 | -7.27%
CC(C)(C)C(=O)[C@H]([C@@H](c1ccccc1)N1CCOCC1)N1CCOCC1 | 0.675%
O=C(O)CCc1nc(-c2ccccc2-n2cccc2)no1 | -5.29%
O=C(O)/C(=C\c1ccccc1)Cc1ccccc1 | -5.32%
O=S(=O)(O)c1cc(O)c2c(N=Cc3ccccc3O)cc(S(=O)(=O)O)cc2c1 | -14.5%
Cn1c(=S)c2[nH]c(SCc3cccnc3)nc2n(C)c1=O | -21.1%
CC(C)N1CCN(c2ccncc2S(=O)(=O)N2CCCCC2)CC1 | 0.726%
Cc1cc2c(cc1C)NC1=C(N2)O[C@H](c2c[nH]c3ccc(COc4ccccc4)cc23)C1=O | -28.4%
COc1cc(Cl)c(CC(=O)c2c[nH]c3ccccc23)cc1OC | -19.9%
Cc1ccc2c(c1)N[C@H](c1ccc(C(=O)O)cc1)c1cccn1-2 | -23.5%
COc1ccc2c(Cl)cc(NC(=S)Nc3ccccc3)nc2c1 | 9.58%
c1ccc2c(c1)-c1nc3ccccc3cc1[C@H]2N1CCOCC1 | -6.79%
Nc1cccc(OCc2nc(N)nc(N)c2-c2ccc(Cl)cc2)c1 | 6.37%
CC1=C/C(=C(/c2ccc(O)c(C)c2)c2ccccc2C(=O)O)C=CC1=O | 12.7%
N#C/C(=C\Nc1ccccn1)C(=O)c1ccco1 | 2.96%
Cn1c(=O)c2[nH]c(CCCCc3nc4c([nH]3)c(=O)n(C)c(=S)n4C)nc2n(C)c1=S | 1.54%
